Consider 14 compounds from PubChem BioAssay (NCATS).

The structures appear in SMILES notation. Results filed as inconclusive are left out. Calls of active or inactive are those of the source. The call rests on the fitted dose curve; in most records, active means well fitted curve in the direction sought with a large enough effect; inconclusive means small, poorly fitted or top-dose-only effect, or another doubt; inactive means no such curve, though single readings can be large; an effect the other way counts as inactive or inconclusive. Non-standard residues stand in square brackets, D forms with d. Residues, ends and D or L forms follow the SMILES beside them. *: point of attachment. Nva = CCC[C@H](N)C(=O)O; Cbz = O=C(OCc1ccccc1)*

Assay [1] is described as follows: qHTS of pediatric cancer cell lines to identify multiple opportunities for drug repurposing: Primary screen for BT-12 cells (AID 1347101). Further: nearly all actives have a fitted effect of over 25% in size. A digest of the protocol:
(§1)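 Cells (500-1,000/well) rested 5 h, then received compounds for 48 h; metabolically active cells were measured by CellTiter-Glo luminescence. Final concentrations spanned up to 46 µM (MIPE, 11-point) or 0.59 nM-46 µM (NPC, 8-point) in primary screens, 11-point in follow-ups.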

The nature of assay [2]: qHTS of pediatric cancer cell lines to identify multiple opportunities for drug repurposing: Primary screen for Rh18 cells (AID 1347102). Further: nearly all actives have a fitted effect of over 65% in size. A digest of the protocol:
(§2)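 Viability after 48 h compound treatment at 37C, 500-1,000 cells/well, read as ATP luminescence with CellTiter-Glo. Primary screens used 11-point (MIPE, 0.78 nM-46 µM) or 8-point (NPC, 0.59 nM-46 µM) final concentrations; follow-up screens used 11-point dilutions.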

The nature of assay [3]: qHTS of pediatric cancer cell lines to identify multiple opportunities for drug repurposing: Primary screen for OHS-50 cells (AID 1347103). Further: nearly all actives have a fitted effect of over 40% in size. A digest of the protocol: as §1
The nature of assay [4]: qHTS of pediatric cancer cell lines to identify multiple opportunities for drug repurposing: Primary screen for RD cells (AID 1347104). Further: nearly all actives have a fitted effect of over 55% in size. A digest of the protocol:
(§3)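 Cells plated at 500-1,000/well in growth medium, compounds added after 5 h. MIPE tested at 11 points (from 0.78 nM), NPC at 8 points (from 0.59 nM). CellTiter-Glo luminescence after 48 h; concentration-response curves from primary screen.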

The nature of assay [5]: qHTS of pediatric cancer cell lines to identify multiple opportunities for drug repurposing: Primary screen for MG 63 (6-TG R) cells (AID 1347105). Further: nearly all actives have a fitted effect of over 50% in size. A digest of the protocol: as §3
Assay [6] in a line: qHTS of pediatric cancer cell lines to identify multiple opportunities for drug repurposing: Primary screen for Rh30 cells (AID 1347107). Further: nearly all actives have a fitted effect of over 75% in size. A digest of the protocol:
as §2

A short description of assay [7]: qHTS of pediatric cancer cell lines to identify multiple opportunities for drug repurposing: Primary screen for Rh41 cells (AID 1347108). Further: nearly all actives have a fitted effect of over 70% in size.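 On activity change, negative = cytotoxic: luminescence drop marks cytotoxic hits.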 An outline of the steps:
as §3

The nature of assay [8]: qHTS of pediatric cancer cell lines to identify multiple opportunities for drug repurposing: Primary screen for control Hh wild type fibroblast cells (AID 1347106). Further: nearly all actives have a fitted effect of over 55% in size.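 On activity change, negative = cytotoxic: a drop in luminescence marks cytotoxicity and a rise apparent proliferation.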 A digest of the protocol:
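Cells (500-1,000/well) in growth media were settled 5 h at 37 degrees C, then given compounds for 48 h. Viability was read as CellTiter-Glo luminescence. Primary runs used MIPE at 11 points (0.78 nM-46 µM) and NPC at 8 points (0.59 nM-46 µM); follow-ups used 11 points.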

Assay [9] in a line: qHTS of pediatric cancer cell lines to identify multiple opportunities for drug repurposing: Confirmatory screen for NB1643 cells (AID 1347109). Further: nearly all actives have a fitted effect of over 45% in size. A digest of the protocol:
as §2

Assay [10] is described as follows: qHTS of pediatric cancer cell lines to identify multiple opportunities for drug repurposing: Confirmatory screen for A673 cells (AID 1347110). Further: nearly all actives have a fitted effect of over 65% in size. An outline of the steps:
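Viability was read as ATP luminescence (CellTiter-Glo) after 48 h of compound exposure at 37 C in A673 cells seeded at 500-1,000/well. Titrations reached 46 uM final, with 11 points in the confirmatory screen. Concentration-response curves were fitted directly.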

Assay [11] can be described thus: qHTS of pediatric cancer cell lines to identify multiple opportunities for drug repurposing: Confirmatory screen for SK-N-MC cells (AID 1347111).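 Further: cells exposed to compound for 48 h before the readout; nearly all actives have a fitted effect of over 70% in size.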 A digest of the protocol:
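SK-N-MC cells at 500-1,000 cells/well in growth media were pre-incubated 5 h, then exposed to compounds at 11-point dilutions for 48 h at 37 degrees C, 5% CO2. Viability was read as CellTiter-Glo luminescence.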

A short description of assay [12]: qHTS of pediatric cancer cell lines to identify multiple opportunities for drug repurposing: Confirmatory screen for BT-12 cells (AID 1347112). Further: nearly all actives have a fitted effect of over 55% in size. An outline of the steps: as §2
A short description of assay [13]: qHTS of pediatric cancer cell lines to identify multiple opportunities for drug repurposing: Confirmatory screen for LAN-5 cells (AID 1347113). Further: nearly all actives have a fitted effect of over 65% in size. An outline of the steps: as §2
The nature of assay [14]: qHTS of pediatric cancer cell lines to identify multiple opportunities for drug repurposing: Confirmatory screen for DAOY cells (AID 1347114). Further: nearly all actives have a fitted effect of over 65% in size. An outline of the steps:
(§4)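 Viability measured as metabolically active cells via CellTiter-Glo luminescence following 48 hours of compound exposure, 11-point dilutions in confirmatory testing. 500-1,000 cells/well plated 5 hours before dosing; controls were DMSO and 2.3 µM bortezomib.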

Assay [15] can be described thus: qHTS of pediatric cancer cell lines to identify multiple opportunities for drug repurposing: Confirmatory screen for SJ-GBM2 cells (AID 1347116). Further: nearly all actives have a fitted effect of over 60% in size. A digest of the protocol:
as §4

Assay [16] in a line: qHTS of pediatric cancer cell lines to identify multiple opportunities for drug repurposing: Confirmatory screen for BT-37 cells (AID 1347117). Further: nearly all actives have a fitted effect of over 55% in size. The note with it: BT-37 pediatric cancer cells, viability; activity change, negative = cytotoxic: at 45.9 µM (top of the series). An outline of the steps:
as §2

Assay [17] is described as follows: qHTS of pediatric cancer cell lines to identify multiple opportunities for drug repurposing: Confirmatory screen for MG 63 (6-TG R) cells (AID 1347119). Further: nearly all actives have a fitted effect of over 55% in size. An outline of the steps: as §2
Assay [18] can be described thus: qHTS of pediatric cancer cell lines to identify multiple opportunities for drug repurposing: Confirmatory screen for control Hh wild type fibroblast cells (AID 1347121). Further: nearly all actives have a fitted effect of over 70% in size. An outline of the steps:
as §2

A short description of assay [19]: qHTS of pediatric cancer cell lines to identify multiple opportunities for drug repurposing: Confirmatory screen for TC32 cells (AID 1347118). Further: nearly all actives have a fitted effect of over 65% in size. An outline of the steps: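 TC32 cells, 500-1,000/well in growth medium, compound-treated 48 h at 37 °C; viability from CellTiter-Glo luminescence. Primary screen: MIPE 11-point (0.78 nM–46 µM final), NPC 8-point (0.59 nM–46 µM final); confirmatory at 11-point dilutions.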

A short description of assay [20]: qHTS of pediatric cancer cell lines to identify multiple opportunities for drug repurposing: Confirmatory screen for NB-EBc1 cells (AID 1347115). Further: nearly all actives have a fitted effect of over 45% in size. A digest of the protocol:
as §2
Potency means the concentration at half of the fitted maximal effect.

With `OCC(O)C(O)C(O)CO` (stereo unspecified), the Potency entry in assay [1], in assay [2], in [3], in assay [4], in assay [5] and in assay [6] was “inactive” each time. Further, the Potency result in [7] was “inactive”.
In the case of `CCC[C@@H](C=O)NC(=O)[C@H](CC(C)C)NC(=O)[C@H](CC(C)C)NC(=O)OCc1ccccc1` (Cbz-Leu-Leu-[Nva]-aldehyde), the Potency in [1] was 2170 nM (active); in assay [2], 2350 nM (active); in assay [3], 1530 nM (active); in assay [4], 935 nM (active); in [5] it was 935 nM (active); in assay [8], 5260 nM (active). Further, the Potency in [6] is 4690 nM (active); in [7], 2350 nM (active); in [9] it was 1650 nM (active); in [10], 1170 nM (active); in assay [11] it was 414 nM (active); in assay [12], 2930 nM (active). In addition, the Potency in [13] is 1470 nM (active); in assay [14], 1170 nM (active); in [15], 2080 nM (active); in [16], 1170 nM (active); in [17] it was 827 nM (active); in [18] it was 7370 nM (active).
With `COc1cc(OC)cc(-c2ccc3ncc4ccc(=O)n(-c5ccc(N6CCNCC6)c(C(F)(F)F)c5)c4c3c2)c1`, the Potency was 19300 nM (active) in assay [1]; 14800 nM (active) in assay [2]; 4320 nM (active) in assay [3]; 8330 nM (active) in assay [4]; 14800 nM (active) in assay [5]; 20900 nM (active) in [8]. The Potency was 16600 nM (active) in [6] and 3720 nM (active) in [7].
In the case of `Nc1nc(=O)n([C@H]2CSC(CO)O2)cc1F` (stereo partly specified), the Potency entry in assay [1], in assay [2], in [3], in [4], in assay [5] and in assay [6] was “inactive” throughout. In assay [7], the Potency entry is “inactive”.
Turning to `C=CC(=O)Nc1ccc2ncnc(Nc3ccc(OCc4cccc(F)c4)c(Cl)c3)c2c1`, the Potency was 17.2 nM (active) in assay [1]; 7430 nM (active) in [2]; 4.3 nM (active) in [3]; 29.6 nM (active) in [4]; 296 nM (active) in assay [5]; 235 nM (active) in [7]. In addition, the Potency in assay [9] is 14700 nM (active); in [10] it was 3290 nM (active); in assay [11], 7370 nM (active); in [12], 10400 nM (active); in assay [13], 20800 nM (active); in [14], 7370 nM (active). The Potency is 2610 nM (active) in [15], 9270 nM (active) in assay [16], 7370 nM (active) in [19] and 8270 nM (active) in assay [17]. Also, the Potency result in assay [8] was “inactive”.
`CCN(CC)CCNC(=O)c1c(C)[nH]c(C=C2C(=O)Nc3ccc(F)cc32)c1C`: the Potency in [1] was 44400 nM (active); in assay [2], 17100 nM (active); in assay [3], 1400 nM (active); in assay [4] it was 9590 nM (active); in assay [5] it was 13600 nM (active); in [8], 17100 nM (active). In addition, the Potency was 27000 nM (active) in [6]; 13600 nM (active) in [7]; 10700 nM (active) in assay [9]; 33900 nM (active) in [12]; 10700 nM (active) in [13]; 17000 nM (active) in assay [14]. In [17], the Potency is 13500 nM (active).
Take `Cc1ccc([N+](=O)[O-])cc1S(=O)(=O)N(C)N=Cc1cnc2ccc(Br)cn12`: the Potency in [1] is 34.3 nM (active); in assay [2], 148 nM (active); in [3], 30.6 nM (active); in [4], 74.3 nM (active); in assay [5], 18700 nM (active); in assay [7], 66.2 nM (active). Besides, the Potency is 165 nM (active) in [9]; 293 nM (active) in assay [10]; 827 nM (active) in assay [12]; 522 nM (active) in assay [13]; 329 nM (active) in [14]; 465 nM (active) in assay [15]. The Potency was 329 nM (active) in assay [16] and 293 nM (active) in assay [19]. Moreover, the Potency entry in [8] and in assay [6] was “inactive” in each case.
`C[C@@H](NCc1cc2ccccc2[nH]1)c1cccc2ccccc12`: the Potency result in assay [1], in assay [2], in [3], in assay [4], in assay [5] and in assay [8] was “inactive” throughout. Besides, the Potency result in assay [6] and in assay [7] was “inactive” throughout.
Take `COC1=C(OC)C(=O)C(CC=C(C)CCC=C(C)CCC=C(C)CCC=C(C)CCC=C(C)CCC=C(C)CCC=C(C)CCC=C(C)CCC=C(C)CCC=C(C)C)=C(C)C1=O`: the Potency result in assay [1], in assay [2], in assay [3], in assay [4], in [5] and in assay [6] was “inactive” in each case. Further, in assay [7], the Potency entry was “inactive”.
As for `COc1cc(C[C@@H](CO)[C@H](CO)Cc2ccc(O)c(OC)c2)ccc1O`, the Potency in [1] is 10900 nM (active); in [2] it was 4180 nM (active); in [3], 9680 nM (active); in assay [4], 526 nM (active); in assay [5], 935 nM (active); in assay [8], 418 nM (active). In addition, the Potency was 469 nM (active) in assay [6] and 935 nM (active) in [7]. Moreover, the Potency entry in assay [9], in assay [12], in assay [20], in assay [16], in assay [17] and in [18] was “inactive” each time.
Take `Cn1cnc(=N)c2[nH]cnc21`: the Potency was 1530 nM (active) in assay [1]; 264 nM (active) in [2]; 109 nM (active) in assay [3]; 935 nM (active) in assay [4]; 1480 nM (active) in assay [5]; 14800 nM (active) in assay [6]. Also, in assay [7], the Potency was 469 nM (active). Further, the Potency result in [8], in assay [12], in assay [13], in [14], in assay [20] and in [16] was “inactive” in each case. The Potency result in [17] and in assay [18] was “inactive” throughout.
With `CCCCCCCCCCCCCCCC(=O)OC[C@@H](NC(=O)C(Cl)Cl)[C@H](O)c1ccc([N+](=O)[O-])cc1`, the Potency entry in [1], in [2], in assay [3], in assay [4], in assay [5] and in assay [8] was “inactive” each time. For the same compound, the Potency entry in [6] and in [7] was “inactive” in each case.
Take `CC(C)OC(=O)[C@H](C)N[P@](=O)(OC[C@H]1O[C@@H](n2ccc(=O)[nH]c2=O)[C@](C)(F)[C@H]1O)Oc1ccccc1`: the Potency entry in [1], in [2], in assay [3], in assay [4], in assay [5] and in assay [6] was “inactive” throughout. Further, the Potency entry in assay [7] was “inactive”.
On to `CCS(=O)(=O)Nc1ccc2[nH]c(O)c(C(=Nc3ccc(CN4CCCCC4)cc3)c3ccccc3)c2c1`, for which the Potency in assay [1] was 21700 nM (active); in assay [2], 4180 nM (active); in assay [3], 1530 nM (active); in assay [4] it was 469 nM (active); in [5], 5900 nM (active); in assay [7], 743 nM (active). The Potency in assay [9] is 65.7 nM (active); in assay [11] it was 73.7 nM (active); in [12], 18500 nM (active); in assay [13], 185 nM (active); in [14], 16500 nM (active); in [20], 4650 nM (active). The Potency in assay [15] was 14700 nM (active); in assay [16] it was 16500 nM (active); in [17], 329 nM (active). The Potency result in [8] was “inactive”.
